Data taken from PubChem BioAssay.
Calls of active or inactive are those of the source.

Experiments:
[1] = small molecules captured by biotinylated probe aFSTL3 – biochemical, small-molecule microarray, fluorescence 635/667, stem cell growth factor project, primary screen (AID 1064); conditions: higher = more signal;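 note: measures binding of the biotinylated anti-FSTL3 antibody to printed compounds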
[2] = binders from COS7 lysate, DM2A8 probe, primary screen, torsin A project, cell lysate, small-molecule microarray, fluorescence 635/667 (AID 1065); conditions: higher = more signal, COS7 lysate expressing mutant human TOR1A
[3] = small molecules captured by biotinylated probe aFGF2 – biochemical, small-molecule microarray, fluorescence 635/667, stem cell growth factor project, primary screen (AID 1067); conditions: higher = more signal;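 note: measures binding of biotinylated aFGF2 protein to printed compounds on slides; z-score merges feature fluorescence and signal-to-noise across triplicate slides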
[4] = small molecules captured by biotinylated probe aFGF10 – biochemical, small-molecule microarray, fluorescence 635/667, stem cell growth factor project, primary screen (AID 1071); conditions: higher = more signal;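 note: score merges 667 nm spot intensity and signal to noise from triplicate slides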
[5] = molecular target: Neurogenic locus notch homolog protein 2 (Homo sapiens) (UniProt Q04721); experiment: small molecules binding Notch2 protein – biochemical, small-molecule microarray, 635 nm fluorescence, stem cell growth factors, primary screen (AID 1073); conditions: higher = more signal
[6] = molecular target: Pro-neuregulin-1, membrane-bound isoform (Homo sapiens) (UniProt Q02297); experiment: small molecules binding neuregulin-1 protein – biochemical, small-molecule microarray, fluorescence 635/667, psychiatric disease protein project, primary screen (AID 1075); conditions: NRG1 binding, 635 nm fluorescence, higher = more signal;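 note: score combines 667 nm spot fluorescence with signal to noise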
[7] = tested on: Neuregulin-1 EGF-like domain; experiment: small molecules binding NRG1 EGF domain – biochemical, small-molecule microarray, 635 nm fluorescence, primary screen (AID 1081); conditions: higher = more signal;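 note: binding of the protein to compounds printed on small-molecule microarray slides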
[8] = FRG1 expression reporter modulators in myotubes – cell-based, C2C12 myotubes, firefly/Renilla luciferase, luminescence, FRG1 inhibition for FSHD, primary screen (AID 1084); conditions: FRG1 promoter luciferase, higher = more signal, called active from +8 up or from −8 down
[9] = small molecules captured by biotinylated probe aFST – biochemical, small-molecule microarray, fluorescence 635/667, stem cell growth factor project, primary screen (AID 1086); conditions: higher = more signal;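 note: score merges 667 nm fluorescence with signal-to-noise of each printed compound spot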
[10] = binders of probe aHhip on microarray, primary screen, stem cell growth factor project, biochemical, small-molecule microarray, fluorescence 635/667 (AID 1087); conditions: higher = more signal;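 note: score merges spot fluorescence at 667nm with spot signal to noise ratio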

Neurogenic locus notch homolog protein 2 (Homo sapiens), sequence (Q04721 whole entry, looked up, canonical isoform): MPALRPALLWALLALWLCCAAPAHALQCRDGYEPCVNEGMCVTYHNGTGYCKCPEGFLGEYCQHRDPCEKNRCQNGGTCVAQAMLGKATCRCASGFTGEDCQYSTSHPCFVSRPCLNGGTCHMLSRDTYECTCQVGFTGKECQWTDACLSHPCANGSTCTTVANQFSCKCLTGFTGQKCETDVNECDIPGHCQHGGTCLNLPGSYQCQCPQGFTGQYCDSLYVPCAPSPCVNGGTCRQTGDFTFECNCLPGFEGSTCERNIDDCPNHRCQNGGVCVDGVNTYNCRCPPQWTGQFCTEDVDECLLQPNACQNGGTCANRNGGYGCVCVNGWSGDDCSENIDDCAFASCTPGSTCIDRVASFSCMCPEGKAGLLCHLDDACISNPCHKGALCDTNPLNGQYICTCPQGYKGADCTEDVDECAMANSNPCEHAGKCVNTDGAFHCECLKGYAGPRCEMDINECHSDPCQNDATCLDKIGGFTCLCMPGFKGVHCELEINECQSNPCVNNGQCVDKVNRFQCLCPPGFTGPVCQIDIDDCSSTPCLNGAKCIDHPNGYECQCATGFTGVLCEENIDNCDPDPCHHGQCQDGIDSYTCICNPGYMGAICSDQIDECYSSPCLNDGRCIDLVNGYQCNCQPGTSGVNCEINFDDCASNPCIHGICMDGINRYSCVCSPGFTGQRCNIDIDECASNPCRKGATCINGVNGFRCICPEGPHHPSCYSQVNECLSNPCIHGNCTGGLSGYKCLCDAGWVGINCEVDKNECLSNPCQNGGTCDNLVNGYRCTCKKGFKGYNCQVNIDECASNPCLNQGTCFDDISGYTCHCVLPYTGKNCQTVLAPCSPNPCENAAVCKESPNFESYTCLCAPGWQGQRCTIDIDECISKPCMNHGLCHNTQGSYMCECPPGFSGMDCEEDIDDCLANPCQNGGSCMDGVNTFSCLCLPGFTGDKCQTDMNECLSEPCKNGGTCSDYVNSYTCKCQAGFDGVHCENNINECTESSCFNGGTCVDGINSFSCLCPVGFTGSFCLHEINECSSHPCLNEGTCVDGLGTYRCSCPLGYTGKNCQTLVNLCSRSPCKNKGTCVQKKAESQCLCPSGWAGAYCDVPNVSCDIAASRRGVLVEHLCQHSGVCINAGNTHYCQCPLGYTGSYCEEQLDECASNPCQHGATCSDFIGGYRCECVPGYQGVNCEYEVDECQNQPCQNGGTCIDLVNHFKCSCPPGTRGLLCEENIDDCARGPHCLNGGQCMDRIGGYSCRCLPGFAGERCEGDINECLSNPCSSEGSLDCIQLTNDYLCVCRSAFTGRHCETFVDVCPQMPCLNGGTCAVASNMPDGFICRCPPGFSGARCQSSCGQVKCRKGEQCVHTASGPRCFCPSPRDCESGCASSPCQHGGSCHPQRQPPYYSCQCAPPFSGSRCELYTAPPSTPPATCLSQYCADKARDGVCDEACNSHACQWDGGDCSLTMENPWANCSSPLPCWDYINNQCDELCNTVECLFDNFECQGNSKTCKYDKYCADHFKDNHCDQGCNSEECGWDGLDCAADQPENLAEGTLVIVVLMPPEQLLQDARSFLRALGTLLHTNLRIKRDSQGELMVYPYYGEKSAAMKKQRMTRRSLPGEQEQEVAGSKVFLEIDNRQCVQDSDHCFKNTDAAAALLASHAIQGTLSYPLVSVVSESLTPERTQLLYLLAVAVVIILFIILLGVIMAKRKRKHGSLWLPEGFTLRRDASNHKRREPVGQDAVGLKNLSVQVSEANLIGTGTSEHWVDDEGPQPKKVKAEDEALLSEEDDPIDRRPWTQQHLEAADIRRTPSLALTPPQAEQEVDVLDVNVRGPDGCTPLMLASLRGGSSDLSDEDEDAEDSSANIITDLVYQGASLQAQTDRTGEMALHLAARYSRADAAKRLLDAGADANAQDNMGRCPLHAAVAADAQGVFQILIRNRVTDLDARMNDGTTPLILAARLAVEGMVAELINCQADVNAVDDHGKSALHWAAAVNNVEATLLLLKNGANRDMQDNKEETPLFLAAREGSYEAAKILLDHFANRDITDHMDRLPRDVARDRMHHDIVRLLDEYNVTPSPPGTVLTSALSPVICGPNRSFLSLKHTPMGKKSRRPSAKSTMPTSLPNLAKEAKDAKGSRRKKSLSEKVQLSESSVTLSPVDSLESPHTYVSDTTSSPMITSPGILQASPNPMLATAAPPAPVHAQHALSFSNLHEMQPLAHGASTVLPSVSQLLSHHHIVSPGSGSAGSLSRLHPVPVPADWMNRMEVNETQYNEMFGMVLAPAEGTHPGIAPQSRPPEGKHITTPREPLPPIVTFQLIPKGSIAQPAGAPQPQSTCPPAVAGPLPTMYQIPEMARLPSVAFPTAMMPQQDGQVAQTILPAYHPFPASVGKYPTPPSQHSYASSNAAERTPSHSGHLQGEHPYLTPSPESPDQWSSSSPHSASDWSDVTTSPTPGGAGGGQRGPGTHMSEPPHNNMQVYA
Pro-neuregulin-1, membrane-bound isoform (Homo sapiens), sequence (Q02297 whole entry, looked up, the tested form may be a part, canonical isoform): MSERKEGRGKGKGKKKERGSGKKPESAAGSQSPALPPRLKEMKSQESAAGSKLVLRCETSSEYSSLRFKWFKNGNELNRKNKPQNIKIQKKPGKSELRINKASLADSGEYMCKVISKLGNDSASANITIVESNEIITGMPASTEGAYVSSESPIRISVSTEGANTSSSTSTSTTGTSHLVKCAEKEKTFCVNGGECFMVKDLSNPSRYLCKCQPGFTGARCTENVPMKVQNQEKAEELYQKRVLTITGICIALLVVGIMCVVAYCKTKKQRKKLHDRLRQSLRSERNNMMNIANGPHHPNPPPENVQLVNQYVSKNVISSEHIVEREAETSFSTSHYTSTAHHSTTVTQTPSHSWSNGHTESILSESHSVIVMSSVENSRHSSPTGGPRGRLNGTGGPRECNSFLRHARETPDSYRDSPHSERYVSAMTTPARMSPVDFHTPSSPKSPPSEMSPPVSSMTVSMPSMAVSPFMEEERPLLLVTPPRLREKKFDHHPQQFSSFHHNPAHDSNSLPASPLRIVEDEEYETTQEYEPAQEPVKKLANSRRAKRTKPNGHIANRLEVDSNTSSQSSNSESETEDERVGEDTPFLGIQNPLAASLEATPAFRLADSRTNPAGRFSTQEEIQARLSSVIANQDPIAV

Compound	composite z-score [1]	composite z-score [2]	composite z-score [3]	composite z-score [4]	composite z-score [5]	composite z-score [6]	composite z-score [7]	z-score [8]	composite z-score [9]	composite z-score [10]
CCOC(=O)C[C@H]1[C@H](OC(=O)c2ccc(-c3ccccc3)cc2)[C@@H](NC(=O)CC(C)C)c2cc(OCCCO)ccc2N1C(=O)c1ccc2ccccc2n1	-0.459	0.176	-0.149	0.205	0.458	0.491	0.76	0.375 (inactive)	0.185	0.1
C=CCC(OC(C)=O)[C@@H]1[C@@H](N(Cc2ccc(-c3cccc(C(F)(F)F)c3)o2)C(=O)c2ccc(-c3ccccc3)cc2)c2cc(OCCCO)ccc2N1C(=O)Cc1ccc2ccccc2c1 (stereo not given in full)	-0.414	-0.732	-0.0454	-0.342	-0.753	-0.337	-0.0291	-0.0069 (inactive)	1.09	0.0156
COc1cc2c(cc1O)C(C1CC1)N(Cc1cccc(OC(F)(F)F)c1)CC2 (stereo not given)	-0.119	0.257	-0.101	0.248	-0.725	1.39	0.857	0.329 (inactive)	-0.182	0.132
C=C(COC)/C(=C/C[C@H](OC(=O)c1ccncc1)c1ccc(CO)o1)c1cnc2ccccc2c1	0.138	0.47	-0.124	0.741	1.21	0.98	1.14	1.29 (inactive)	-0.0236	-0.113
[N-]=[N+]=Nc1ccccc1C[C@]1(C(=O)NCC(O)CO)COC(c2ccc(OCCCO)cc2)=N1 (stereo not given in full)	0.502	0.475	0.0154	0.859	-0.33	1.43	1.14	2.1 (inactive)	0.255	-0.0994
CCCC=C(CCC)[C@@H](NC(=O)c1cccs1)c1ccc(C(=O)OC)cc1	2.23	0.392	0.905	1.1	0.592	0.028	0.648	0.874 (inactive)	2.61	1.39
COCC(=C=CC[C@H](O)c1ccc(CO)o1)CCO	-0.254	-0.0406	0.0154	0.553	-0.234	1.19	1.23	0.461 (inactive)	0.51	0.382
CCCCCC1=C2CNC(C)(C(=O)OC)C=C2C(C)C1=O (stereo not given)	0.59	-0.414	-0.0676	0.0477	0.363	1.07	0.972	1.78 (inactive)	0.0861	0.376
CC(C)NC(=O)[C@@]1(c2ccc([N+](=O)[O-])cc2)CC(=O)N(C2CCCCC2)[C@@H]1c1ccc(CO)cc1	-0.903	1.08	0.0584	0.817	0.261	1.69	1.35	-0.629 (inactive)	-0.114	-0.172
CCCCN1CC=CC23O[C@@H]4/C=C\CCCOC(=O)C4[C@H]2C(=O)N(CCO)[C@@H]3C1=O (stereo not given in full)	0.33	-1.37	-0.19	-0.615	-0.913	0.441	1.61	-0.0657 (inactive)	-1	-0.271
CS(=O)(=O)CCOC(=O)C1=CC(CCCO)=CC(c2ccc(CN3CCCC3)cc2)N(Cc2sc3ccccc3c2Cl)C=C1C(=O)OCCS(C)(=O)=O (stereo not given)	0.0681	2.14	0.198	1.3	1.62	2.16	1.22	0.168 (inactive)	0.888	0.0053
O=C1C2C=CC(C(O)c3cccc(O)c3)N(Nc3ccc([N+](=O)[O-])cc3)C2C(=O)N1c1ccccc1 (stereo not given)	-0.171	0.325	-0.0133	0.765	0.719	0.0076	0.63	0.125 (inactive)	0.441	-0.136
[N-]=[N+]=Nc1ccccc1[C@H]1OC(c2ccc(OCCCO)cc2)=N[C@@]1(Cc1ccccc1)C(=O)NCCN1CCOCC1	0.701	0.584	0.178	1.19	1.65	1.96	1.39	0.0219 (inactive)	1.66	-0.106
CCCCCN1CC=CC23O[C@@H]4/C=C\CCC(C)OC(=O)C4[C@H]2C(=O)N(C(CO)C(C)C)[C@@H]3C1=O (stereo not given in full)	-1.2	-0.456	-0.245	-0.246	-0.406	1.21	1.38	-0.23 (inactive)	-0.592	-0.457
CC(C)C(CO)N1C(=O)[C@@H]2C3C(=O)OCCC/C=C\[C@H]3OC23C=CCN(Cn2nnc4ccccc42)C(=O)[C@@H]13 (stereo not given in full)	0.314	-0.665	-0.148	-0.323	-0.72	1.88	0.476	0.0182 (inactive)	0.013	-0.306
C=C[C@H](C)[C@H](OC(=O)Nc1ccc(SC)cc1)c1ccc(OCCO)cc1	-0.0439	1.18	-0.1	0.406	-0.34	0.745	1.15	4.38 (inactive)	0.0319	0.0972

Compound	composite z-score [1]	composite z-score [2]	composite z-score [3]	composite z-score [4]	composite z-score [5]	composite z-score [6]	composite z-score [7]	z-score [8]	composite z-score [9]	composite z-score [10]
COc1ccc(CCNC(=O)[C@@]2(c3ccc([N+](=O)[O-])cc3)CC(=O)N(C3CCCCC3)[C@@H]2c2ccc(CO)cc2)cc1	0.376	0.409	0.0598	0.325	0.58	1.54	1.23	-0.517 (inactive)	0.602	0.177
COc1cccc(C)c1NC(=O)O[C@H]1[C@H](OC(=O)Nc2ccccc2-c2ccccc2)[C@H](OC(=O)Nc2ccccc2-c2ccccc2)[C@@H](OC)O[C@@H]1CO	-0.205	0.0513	0.137	0.542	1.46	1.46	1.14	0.379 (inactive)	1.48	-0.219
CC[C@@H]1C=C(C(=O)O)[C@H](c2ccc(C#N)cc2)N1S(=O)(=O)c1ccc(C)cc1	0.6	2.35	0.0865	1.09	0.905	1.25	1.3	0.281 (inactive)	0.145	-0.134
CCOC(=O)C[C@H]1[C@H](OC(=O)c2cc3ccccc3oc2=O)[C@@H](NC(=O)c2ccc3ccccc3n2)c2cc(OCCCO)ccc2N1C(=O)Cc1ccc(OC)cc1	-0.446	0.522	-0.0107	0.302	0.958	1.03	0.946	0.547 (inactive)	0.24	-0.201
CC(C)N1C(=O)C[C@@](C(=O)NC2CC2)(c2ccc([N+](=O)[O-])cc2)[C@H]1c1ccc(CO)cc1	0.632	0.387	-0.111	0.173	-0.551	1.75	1.35	0.74 (inactive)	-0.551	-0.0994
CCCC=C(CCC)[C@@H](NC(=O)C(C)(C)C)c1ccc(C(=O)OC)cc1	0.488	-0.495	0.202	0.0431	1.45	0.992	0.883	-4.15 (inactive)	1.26	-0.115
CCOC(=O)C1=CC[C@@H](c2ccccc2F)N(S(=O)(=O)c2ccc(C)cc2)[C@H]1c1ccccc1	-0.419	-0.0956	-0.0253	0.765	1.46	0.65	0.677	-3.46 (inactive)	0.789	-0.11
COc1ccc([Si](C)(C)[C@@H]2[C@@H](CCO)O[C@]3(C(=O)N(Cc4ccccc4)c4ccc(NC(=O)[C@H](C)O)cc43)[C@H]2C)cc1	-0.441	0.383	-0.0505	0.8	1.23	1.13	1.13	-3.84 (inactive)	0.559	0.162
C=CCNC(=O)[C@@H]1[C@H]2C(=O)O[C@H](c3ccccc3)[C@H](c3ccccc3)N2[C@H](c2ccccc2OCCO)[C@@]12C(=O)Nc1ccc(C#CCC(C(=O)OC)C(=O)OC)cc12	-0.44	0.491	-0.116	0.422	0.894	1.39	1.28	1.1 (inactive)	-0.437	-0.347
Cc1ccc(S[C@]2(C(=O)NCc3ccccc3)CC(=O)N(C3CCCCC3)[C@@H]2c2ccc(CO)cc2I)cc1	1.27	-0.0582	0.11	0.339	0.553	1.17	1.19	-2.84 (inactive)	0.455	-0.132
O[C@@H](Cc1ccccc1)[C@@H](/C=C/C1CC1)N(CC#Cc1ccccc1)Cc1ccccc1Br	1.53	-0.614	-0.157	-0.763	-0.836	-0.0422	-0.0401	-0.507 (inactive)	-0.221	-0.19
CC(=O)N1CC2(CC2)CC1c1ccccc1 (stereo not given)	0.392	1.04	-0.14	0.242	0.437	0.163	0.413	2.2 (inactive)	0.661	0.533
C=CCN1C(=O)[C@]2(CCC(=O)OC(C)(C)C)N=C(c3ccc(OCCCO)cc3)O[C@@H]2c2ccccc21	0.369	0.401	-0.0791	-0.475	0.729	0.811	0.542	-2.29 (inactive)	0.0909	-0.0994
O=C1O[C@@H](c2ccccc2)[C@@H](c2ccccc2)N2[C@@H](c3ccc(OCCO)cc3)[C@]3(C(=O)Nc4ccc(C#CC5=CCCCC5)cc43)[C@@H](C(=O)NC[C@H](O)c3ccccc3)[C@H]12	-0.94	0.297	-0.0384	0.6	1.48	0.655	1.13	2.03 (inactive)	0.126	-0.142
N[C@@H](Cc1ccccc1)C(=O)NCc1cn(Cc2ccccc2)nn1	0.231	0.595	-0.0465	0.157	0.108	-0.191	1.04	0.46 (inactive)	0.145	-0.0296
